# The sample as a whole holds a higher share of the strongest signals than the screen did.
# B1: GS13814A-bth-462-26-462 (Bacteroides thetaiotaomicron) (protein)
# chain: DDRDNLMVNDQIGLLHSTYTETEIFRGMDTPYQLFVIKSGKGKQETEVSISVDETVLQSYNTDNGTSIQLLPSDCYTILQPALRLNDSDYRKAFDIKWNADRLSDLLSTGKEYGLPIQMSVVQNFISADDERLKTIIVPTIKEPYLQMDVPGMSPVTDFMPTFGDLNERELFVKIRTNYSNDEDISFQIEVDPQLVIDYNTAHGTAYKMLPESSFTVDNKGVILTGMKETFIKIKYHKKGLIPEEGTYLFGDYVLPLRITSVSKYGISPDAASKLYTVKFQPDPIDKKGWSVIDFNNCCTQDGGWYLNMGWGVESLIDNNPGTQWLCRWDVKEPLPYYFVFDMGKEYTLFRFGFANPVAPAAHVWAGTSKAGYVEASIDNENWVKLKDWTSPKIGEPNVNMDVPATQARYIRFVITDTYPTYDGLRVSLGEVYAWGM
# Legend:
# Experiment in all cases: glycan array binding signal (z-score within array); higher = stronger binding
# Conditions in all cases: glycan notation: IUPAC condensed, linker removed
# [1] = target: Fuc(a1-2)Gal(b1-3)GalNAc(b1-3)Gal(a1-4)Gal(b1-4)Glc
# In short: (§1)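 From the Consortium for Functional Glycomics database, 3228 arrays were curated, keeping only those whose protein sequence was available. Binding is given as a within-array Z-score averaged across arrays sharing a protein sequence and across linkers. Negative Z-scores can be read as non-binding.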
# [2] = target: Fuc(a1-2)Gal(b1-3)GlcNAc(b1-3)[Neu5Ac(a2-6)Gal(b1-4)GlcNAc(b1-6)]Gal(b1-4)Glc
# In short: as §1
# [3] = target: Fuc(a1-2)Gal(b1-3)[Fuc(a1-4)]GlcNAc(b1-2)Man(a1-3)[Fuc(a1-2)Gal(b1-3)[Fuc(a1-4)]GlcNAc(b1-2)Man(a1-6)]Man(b1-4)GlcNAc(b1-4)[Fuc(a1-6)]GlcNAc(b1-4)[Fuc(a1-6)]GlcNAc
# In short: as §1
# [4] = target: Fuc(a1-2)Gal(b1-4)[Fuc(a1-3)]GlcNAc(b1-3)GalNAc
# In short: as §1
# [5] = target: Fuc(a1-2)Gal6S(b1-3)GlcNAc6S
# In short: as §1
# [6] = target: Fuc(a1-2)[Gal(a1-3)]Gal(b1-4)[Fuc(a1-3)]Glc
# In short: as §1
# [7] = target: Fuc(a1-2)[Gal(a1-4)]Gal(b1-4)GlcNAc
# In short: as §1
# [8] = target: Fuc(a1-2)[GalNAc(a1-3)]Gal(b1-3)GalNAc(b1-3)Gal(a1-4)Gal(b1-4)Glc
# In short: as §1
# [9] = target: Fuc(a1-2)[GalNAc(a1-3)]Gal(b1-4)GlcNAc(b1-3)Gal(b1-4)GlcNAc(b1-3)Gal(b1-4)GlcNAc
# In short: as §1
# [10] = target: Fuc(a1-2)[GalNAc(a1-3)]Gal(b1-4)GlcNAc(b1-3)GalNAc
# In short: as §1
# [11] = target: Fuc(a1-2)[GalNAc(a1-3)]Gal(b1-4)[Fuc(a1-3)]GlcNAc(b1-3)GalNAc
# In short: as §1
# [12] = target: Fuc(a1-3)[Gal(b1-4)]GlcNAc(b1-2)Man
# In short: as §1
# [13] = target: Fuc(a1-3)[Gal3S(b1-4)]GlcNAc
# In short: as §1
# [14] = target: Fuc(a1-3)[GalNAc(b1-4)]GlcNAc
# In short: as §1
# Fuc(a1-4)GlcNAc = target: Fuc(a1-4)GlcNAc
# In short: as §1
# Gal(b1-3)GalNAc(b1-3)Gal = target: Gal(b1-3)GalNAc(b1-3)Gal
# In short: as §1
# [15] = target: Gal(b1-3)GlcNAc(b1-3)Gal(b1-4)[Fuc(a1-3)]GlcNAc
# In short: as §1
# [16] = target: Gal(b1-3)[Neu5Ac(b2-6)]GalNAc
# In short: as §1
# Gal(b1-4)Glc6S = target: Gal(b1-4)Glc6S
# In short: as §1
# [17] = target: Gal(b1-4)GlcNAc(b1-3)Gal(b1-3)GlcNAc
# In short: as §1
# [18] = target: Gal(b1-4)GlcNAc(b1-3)Gal(b1-4)GlcNAc(b1-2)[Gal(b1-4)GlcNAc(b1-3)Gal(b1-4)GlcNAc(b1-6)]Man(a1-6)[Gal(b1-4)GlcNAc(b1-3)Gal(b1-4)GlcNAc(b1-2)Man(a1-3)]Man(b1-4)GlcNAc(b1-4)GlcNAc
# In short: as §1
# [19] = target: Gal(b1-4)GlcNAc(b1-3)Gal(b1-4)[Fuc(a1-3)]GlcNAc(b1-3)Gal(b1-4)[Fuc(a1-3)]GlcNAc
# In short: as §1
# [20] = target: Gal(b1-4)GlcNAc(b1-3)[Gal(b1-4)GlcNAc(b1-6)]Gal(b1-4)GlcNAc
# In short: as §1
# [21] = target: Gal(b1-4)GlcNAc(b1-3)[GlcNAc(b1-6)]Gal(b1-4)GlcNAc
# In short: as §1
# Gal(b1-6)Gal = target: Gal(b1-6)Gal
# In short: as §1
# Gal3S(b1-4)Glc = target: Gal3S(b1-4)Glc
# In short: as §1
# Gal3S6S(b1-4)GlcNAc6S = target: Gal3S6S(b1-4)GlcNAc6S
# In short: as §1
# GalNAc(b1-3)Gal = target: GalNAc(b1-3)Gal
# In short: as §1
# [22] = target: GalNAc(b1-3)Gal(a1-4)Gal(b1-4)GlcNAc
# In short: as §1
# GalNAc(b1-6)GalNAc = target: GalNAc(b1-6)GalNAc
# In short: as §1
# [23] = target: GlcNAc(b1-3)Gal(b1-4)GlcNAc(b1-3)Gal(b1-4)GlcNAc(b1-2)[GlcNAc(b1-3)Gal(b1-4)GlcNAc(b1-3)Gal(b1-4)GlcNAc(b1-6)]Man(a1-6)[GlcNAc(b1-3)Gal(b1-4)GlcNAc(b1-3)Gal(b1-4)GlcNAc(b1-2)Man(a1-3)]Man(b1-4)GlcNAc(b1-4)[Fuc(a1-6)]GlcNAc
# In short: as §1
# [24] = target: GlcNAc(b1-3)Gal(b1-4)GlcNAc(b1-3)Gal(b1-4)GlcNAc(b1-3)Gal(b1-4)GlcNAc(b1-2)Man(a1-3)[GlcNAc(b1-3)Gal(b1-4)GlcNAc(b1-3)Gal(b1-4)GlcNAc(b1-3)Gal(b1-4)GlcNAc(b1-2)Man(a1-6)]Man(b1-4)GlcNAc(b1-4)GlcNAc
# In short: as §1
# [25] = target: GlcNAc(b1-3)Gal(b1-4)GlcNAc(b1-3)Gal(b1-4)GlcNAc(b1-3)Gal(b1-4)GlcNAc(b1-3)Gal(b1-4)GlcNAc(b1-2)Man(a1-3)[GlcNAc(b1-3)Gal(b1-4)GlcNAc(b1-3)Gal(b1-4)GlcNAc(b1-3)Gal(b1-4)GlcNAc(b1-3)Gal(b1-4)GlcNAc(b1-2)Man(a1-6)]Man(b1-4)GlcNAc(b1-4)[Fuc(a1-6)]GlcNAc
# In short: as §1
# [26] = target: GlcNAc(b1-3)[GlcNAc(b1-6)]Gal(b1-4)GlcNAc
# In short: as §1
# Kdn(a2-3)Gal(b1-3)GalNAc = target: Kdn(a2-3)Gal(b1-3)GalNAc
# In short: as §1
# Man(a1-3)[Man(a1-6)]Man = target: Man(a1-3)[Man(a1-6)]Man
# In short: as §1
# [27] = target: Man(a1-3)[Man(a1-6)]Man(a1-6)[Man(a1-3)]Man
# In short: as §1
# Man(a1-6)Man = target: Man(a1-6)Man
# In short: as §1
# [28] = target: Neu5Ac(a2-3)Gal(b1-3)]Neu5Ac(a2-3)Gal(b1-4)]GlcNAc
# In short: as §1
# Neu5Ac(a2-3)Gal(b1-4)Glc = target: Neu5Ac(a2-3)Gal(b1-4)Glc
# In short: as §1
# [29] = target: Neu5Ac(a2-3)Gal(b1-4)GlcNAc(b1-3)Gal
# In short: as §1
# [30] = target: Neu5Ac(a2-3)Gal(b1-4)GlcNAc(b1-3)Gal(b1-4)[Fuc(a1-3)]GlcNAc
# In short: as §1
# [31] = target: Neu5Ac(a2-3)Gal(b1-4)GlcNAc(b1-3)GalNAc
# In short: as §1
# [32] = target: Neu5Ac(a2-3)Gal(b1-4)[Fuc(a1-3)]GlcNAc(b1-3)Gal(b1-4)GlcNAc
# In short: as §1
# [33] = target: Neu5Ac(a2-3)Gal(b1-4)[Fuc(a1-3)]GlcNAc(b1-3)GalNAc
# In short: as §1
# [34] = target: Neu5Ac(a2-3)[GalNAc(b1-4)]Gal(b1-4)GlcNAc(b1-3)GalNAc
# In short: as §1
# [35] = target: Neu5Ac(a2-6)Gal(b1-4)GlcNAc
# In short: as §1
# [36] = target: Neu5Ac(a2-6)Gal(b1-4)GlcNAc(b1-2)Man(a1-3)[GlcNAc(b1-2)Man(a1-6)]Man(b1-4)GlcNAc(b1-4)GlcNAc
# In short: as §1
# [37] = target: Neu5Ac(a2-6)Gal(b1-4)GlcNAc(b1-3)Gal(b1-4)GlcNAc(b1-3)[Neu5Ac(a2-6)Gal(b1-4)GlcNAc(b1-3)Gal(b1-4)GlcNAc(b1-6)]GalNAc
# In short: as §1
# [38] = target: Neu5Ac(a2-6)Gal(b1-4)GlcNAc(b1-3)Gal(b1-4)GlcNAc(b1-6)[Gal(b1-3)]GalNAc
# In short: as §1
# [39] = target: Neu5Ac(a2-8)Neu5Ac(a2-3)Gal(b1-4)GlcNAc
# In short: as §1
# [40] = target: Neu5Ac(a2-8)Neu5Ac(a2-8)Neu5Ac(a2-3)Gal(b1-4)Glc
# In short: as §1
# [41] = target: Neu5Gc(a2-3)Gal(b1-4)GlcNAc
# In short: as §1
# [42] = target: Neu5Gc(a2-8)Neu5Ac(a2-3)Gal(b1-4)GlcNAc
# In short: as §1
binder,measurement,setting,value
B1,glycan array binding signal (z-score),[1],-0.308
same,glycan array binding signal (z-score),[2],-0.718
same,glycan array binding signal (z-score),[3],0.703
same,glycan array binding signal (z-score),[4],2.19
same,glycan array binding signal (z-score),[5],3.15
same,glycan array binding signal (z-score),[6],0.027
same,glycan array binding signal (z-score),[7],1.11
same,glycan array binding signal (z-score),[8],1.01
same,glycan array binding signal (z-score),[9],-0.363
same,glycan array binding signal (z-score),[10],-0.276
same,glycan array binding signal (z-score),[11],2.42
same,glycan array binding signal (z-score),[12],0.981
same,glycan array binding signal (z-score),[13],1.23
same,glycan array binding signal (z-score),[14],2.12
same,glycan array binding signal (z-score),Fuc(a1-4)GlcNAc,14.3
same,glycan array binding signal (z-score),Gal(b1-3)GalNAc(b1-3)Gal,0.61
same,glycan array binding signal (z-score),[15],0.725
same,glycan array binding signal (z-score),[16],-0.165
same,glycan array binding signal (z-score),Gal(b1-4)Glc6S,-0.019
same,glycan array binding signal (z-score),[17],-0.895
same,glycan array binding signal (z-score),[18],-0.241
same,glycan array binding signal (z-score),[19],0.104
same,glycan array binding signal (z-score),[20],-0.298
same,glycan array binding signal (z-score),[21],-0.604
same,glycan array binding signal (z-score),Gal(b1-6)Gal,0.332
same,glycan array binding signal (z-score),Gal3S(b1-4)Glc,-0.952
same,glycan array binding signal (z-score),Gal3S6S(b1-4)GlcNAc6S,2.45
same,glycan array binding signal (z-score),GalNAc(b1-3)Gal,-0.506
same,glycan array binding signal (z-score),[22],2.74
same,glycan array binding signal (z-score),GalNAc(b1-6)GalNAc,-0.44
same,glycan array binding signal (z-score),[23],0.296
same,glycan array binding signal (z-score),[24],-0.256
same,glycan array binding signal (z-score),[25],1.41
same,glycan array binding signal (z-score),[26],-0.285
same,glycan array binding signal (z-score),Kdn(a2-3)Gal(b1-3)GalNAc,0.216
same,glycan array binding signal (z-score),Man(a1-3)[Man(a1-6)]Man,0.087
same,glycan array binding signal (z-score),[27],-1
same,glycan array binding signal (z-score),Man(a1-6)Man,0.563
same,glycan array binding signal (z-score),[28],2.12
same,glycan array binding signal (z-score),Neu5Ac(a2-3)Gal(b1-4)Glc,2.85
same,glycan array binding signal (z-score),[29],-0.359
same,glycan array binding signal (z-score),[30],-1.35
same,glycan array binding signal (z-score),[31],-0.818
same,glycan array binding signal (z-score),[32],2.69
same,glycan array binding signal (z-score),[33],2.14
same,glycan array binding signal (z-score),[34],-1.22
same,glycan array binding signal (z-score),[35],-0.069
same,glycan array binding signal (z-score),[36],0.48
same,glycan array binding signal (z-score),[37],-1.35
same,glycan array binding signal (z-score),[38],-0.806
same,glycan array binding signal (z-score),[39],-1.27
same,glycan array binding signal (z-score),[40],-1.35
same,glycan array binding signal (z-score),[41],1.47
same,glycan array binding signal (z-score),[42],-0.879

# — the supplement of paper PMC8728848
